The source of these data is PubChem BioAssay (EPA / NIEHS).

Assay [1] deals with mouse Estrogen Receptor alpha (Era), Esr1 (gene 13982) (UniProt P19785). Briefly: NVS_NR_mERa: NovaScreen (NVS) Nuclear Receptor Binding Assay for mouse Estrogen Receptor alpha (Era) (AID 2283378).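 Also: hit means loss of bound radioligand signal relative to DMSO.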 In outline:
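Filter radiodetection of radioligand displacement from extracted receptor protein, measured 18 h post-dose. Single 25 uM concentration in duplicate initially, with concentration-series follow-up. Binding loss fitted relative to DMSO.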

The target in assay [2] is Estrogen receptor (Homo sapiens) (UniProt P03372). The assay is described as follows: OT_ERa_GFPERaERE_0480: Odyssey Thera (OT) 8-hour HeLa Transcription Induction Assay for Estrogen Receptor (AID 2283381; active = hit-call score of the fitted dose curve at least 0.9, where 1 is the maximum; inactive = score below 0.9). The procedure, abridged:
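An 8 h HeLa transcription-induction format with a GFP reporter under ERE control, read by fluorescence microscopy; single endpoint fitted positively with DMSO as baseline.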

Assay [3] shares this target. The assay is described as follows: OT_ERa_GFPERaERE_0120: Odyssey Thera (OT) 2-hour HeLa Transcription Induction Assay for Estrogen Receptor (AID 2283382). The procedure, abridged:
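Two-hour compound treatment of HeLa cells preceded microscopy imaging of an inducible fluorescent reporter. Image-based quantification gave one endpoint, analysed for signal increase relative to DMSO controls.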

Assay [4] deals with Estrogen receptor beta (Homo sapiens) (UniProt Q92731). Briefly: OT_ER_ERbERb_1440: Odyssey Thera (OT) 24-hour HEK293T Protein-Complementation Assay for Estrogen Receptor-beta/-beta Homodimer (AID 2283380).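 Also: scored as signal increase over DMSO baseline for both agonists and antagonists.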 In outline: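 HEK293T cells stably expressing ER beta LBD (aa 310-547) homodimer fragment-complementation reporter, dosed 24 h. Cells formaldehyde-fixed, Draq5-stained; gain in nuclear (agonist) or nuclear plus cytoplasmic (antagonist) fluorescence versus DMSO read by laser scanning cytometry.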
Estrogen receptor beta (Homo sapiens), sequence (Q92731 whole entry, looked up, the tested form may be a part): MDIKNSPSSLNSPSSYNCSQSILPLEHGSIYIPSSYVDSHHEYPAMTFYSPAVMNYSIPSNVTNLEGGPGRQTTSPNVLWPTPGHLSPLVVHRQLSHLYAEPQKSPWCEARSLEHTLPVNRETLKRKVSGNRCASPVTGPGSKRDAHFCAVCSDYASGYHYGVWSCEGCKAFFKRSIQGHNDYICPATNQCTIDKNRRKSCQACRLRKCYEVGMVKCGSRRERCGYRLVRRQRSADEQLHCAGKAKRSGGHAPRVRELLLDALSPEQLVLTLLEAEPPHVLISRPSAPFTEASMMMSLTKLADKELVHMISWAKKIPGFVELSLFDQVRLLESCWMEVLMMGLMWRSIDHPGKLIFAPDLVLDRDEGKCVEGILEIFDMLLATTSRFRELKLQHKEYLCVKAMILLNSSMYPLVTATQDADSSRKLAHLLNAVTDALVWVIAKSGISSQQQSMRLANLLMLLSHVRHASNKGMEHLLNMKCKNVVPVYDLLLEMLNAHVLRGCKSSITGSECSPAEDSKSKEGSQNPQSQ

The target of assay [5] is Agonist Androgen Response Element (ARE), AR (gene 367) (UniProt P10275). Briefly: OT_AR_ARELUC_AG_1440: Odyssey Thera (OT) 24-hour CHO-K1 Luciferase Assay for Agonist Androgen Response Element (ARE) (AID 2283379). The procedure, abridged: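 Gain-of-signal reporter endpoint: cells (CHO-K1, hamster) are treated 24 h, luciferin/ATP reagent added, and luminescence compared with DMSO baseline.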
Agonist Androgen Response Element (ARE), AR (gene 367), sequence (P10275 whole entry, looked up): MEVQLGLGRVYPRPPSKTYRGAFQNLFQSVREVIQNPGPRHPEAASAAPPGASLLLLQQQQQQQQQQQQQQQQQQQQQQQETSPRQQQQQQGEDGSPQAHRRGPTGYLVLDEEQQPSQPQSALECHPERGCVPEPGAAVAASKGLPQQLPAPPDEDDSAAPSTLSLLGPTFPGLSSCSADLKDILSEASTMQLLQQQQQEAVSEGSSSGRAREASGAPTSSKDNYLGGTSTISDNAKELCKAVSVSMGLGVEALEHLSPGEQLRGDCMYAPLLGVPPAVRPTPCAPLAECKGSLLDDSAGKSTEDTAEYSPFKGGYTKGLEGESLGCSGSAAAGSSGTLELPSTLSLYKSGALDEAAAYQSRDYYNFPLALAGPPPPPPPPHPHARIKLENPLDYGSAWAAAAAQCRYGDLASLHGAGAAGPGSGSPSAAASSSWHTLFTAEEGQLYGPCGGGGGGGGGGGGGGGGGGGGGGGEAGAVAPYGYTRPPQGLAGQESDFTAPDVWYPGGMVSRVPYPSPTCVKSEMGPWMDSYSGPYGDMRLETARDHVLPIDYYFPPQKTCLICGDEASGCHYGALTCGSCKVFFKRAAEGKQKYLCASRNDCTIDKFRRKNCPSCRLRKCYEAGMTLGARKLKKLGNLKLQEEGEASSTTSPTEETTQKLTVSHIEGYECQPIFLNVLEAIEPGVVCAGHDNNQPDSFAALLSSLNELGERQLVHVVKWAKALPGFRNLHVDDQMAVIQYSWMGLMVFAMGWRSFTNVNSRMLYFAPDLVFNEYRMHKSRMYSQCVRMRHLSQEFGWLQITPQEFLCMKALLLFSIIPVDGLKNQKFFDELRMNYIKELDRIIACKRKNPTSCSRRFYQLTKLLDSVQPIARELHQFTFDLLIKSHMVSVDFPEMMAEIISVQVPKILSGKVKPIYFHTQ

Assay [6] concerns guinea pig Dopamine Transporter (DAT), gene 100714898. Briefly: NVS_TR_gDAT: NovaScreen (NVS) Transporter Assay for guinea pig Dopamine Transporter (DAT) (AID 2283369).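 Also: active compounds lower bound radioligand signal relative to DMSO.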 In outline: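 Radioligand displacement on membranes from guinea pig striatum, 2 h exposure, bound label counted by filtration and scintillation. Tested at 25 uM in duplicate, then actives in concentration series to 50 uM; DMSO as negative control.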

Assay [7] has as its target human Dopamine Transporter (DAT), SLC6A3 (gene 6531) (UniProt Q01959). The assay is described as follows: NVS_TR_hDAT: NovaScreen (NVS) Transporter Assay for human Dopamine Transporter (DAT) (AID 2283374).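 Also: activity means loss of bound radioligand signal relative to DMSO.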 In outline:
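hDAT membranes + tritiated/iodinated radioligand, competitive displacement; 1 h; filter scintillation readout. Single conc 25 uM (duplicate), then conc-response for actives. DMSO = negative control.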

The target in assay [8] is human Norepinephrine Transporter (NET), SLC6A2 (gene 6530) (UniProt P23975). Briefly: NVS_TR_hNET: NovaScreen (NVS) Transporter Assay for human Norepinephrine Transporter (NET) (AID 2283377).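 Also: cell-free membrane protein extracted from CHO cells expressing human NET.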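 As to AC50: displacement of radioligand from human NET seen as loss of scintillation signal.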 As for the experimental part: NVS_TR_hNET is a biochemical, single-readout assay that uses extracted gene-proteins from CHO in a cell-free assay. Measurements were taken 1 hour after chemical dosing in a 96-well plate.NVS_TR_hNET is one of one assay component(s) measured or calculated from the NVS_TR_hNET assay. It is designed to make measurements of radioligand binding, a form of binding reporter, as detected with scintillation counting signals by Filter-based radiodetection technology.Data from the assay component NVS_TR_hNET was analyzed into 1 assay endpoint. This assay endpoint, NVS_TR_hNET, was analyzed in the positive analysis fitting direction relative to DMSO as the negative control and baseline of activity. Using a type of binding reporter, loss-of-signal activity can be used to understand changes in the binding as they relate to the gene SLC6A2. Furthermore, this assay endpoint can be referred to as a primary readout, because the performed assay has only produced 1 assay endpoint. To generalize the intended target to other relatable targets, this assay endpoint is annotated to the transporter intended target family, where the subfamily is neurotransmitter transporter.
human Norepinephrine Transporter (NET), SLC6A2 (gene 6530), sequence (P23975 whole entry, looked up): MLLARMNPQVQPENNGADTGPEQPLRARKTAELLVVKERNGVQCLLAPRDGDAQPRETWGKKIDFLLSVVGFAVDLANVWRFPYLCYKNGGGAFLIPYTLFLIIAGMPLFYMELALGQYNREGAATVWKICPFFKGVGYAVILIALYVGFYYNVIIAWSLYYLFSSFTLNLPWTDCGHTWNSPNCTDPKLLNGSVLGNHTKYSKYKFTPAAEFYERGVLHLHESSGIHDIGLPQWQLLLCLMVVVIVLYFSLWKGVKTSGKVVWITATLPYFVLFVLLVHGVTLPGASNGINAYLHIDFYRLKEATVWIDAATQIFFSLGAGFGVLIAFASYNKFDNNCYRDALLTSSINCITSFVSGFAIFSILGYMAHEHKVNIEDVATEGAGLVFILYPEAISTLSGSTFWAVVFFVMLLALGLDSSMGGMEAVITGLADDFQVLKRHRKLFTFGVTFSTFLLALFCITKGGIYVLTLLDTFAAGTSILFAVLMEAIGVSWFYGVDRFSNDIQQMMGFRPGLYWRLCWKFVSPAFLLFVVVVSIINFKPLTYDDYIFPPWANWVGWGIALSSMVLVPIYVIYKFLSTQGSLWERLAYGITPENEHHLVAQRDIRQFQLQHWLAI
Binding assays used specific radioligands (tritiated, iodinated) with non-radioactive competitive displacement ligands in agonist or antagonist protocols (as indicated) and various reference compounds and inhibitors to titrate specific binding to receptors and transporters. Most enzyme assays (CYPs, kinases, phosphatases, proteases, HDACs) used recombinant protein and specific substrates (fluorescence mostly, some colorimetric and radioactive) and inhibitors, followed by a biochemical separation of substrate and product. All assays for the biochemical HTS were initially run in duplicate at a single concentration (10 uM for CYP450 assays and 25 uM for all others). […] Each assay was run with positive and negative controls, and concurrent controls on every plate. The follow-up (secondary) screen tested active chemical-pairs in concentration series, as well as a few additional assays not tested in the primary screen, some selected negative inactives, and several cases re-run in the concentration series for confirmatory purposes.

Assay [9] deals with Peroxisome proliferator-activated receptor gamma (Homo sapiens) (UniProt P37231). The assay is described as follows: NVS_NR_hPPARg: NovaScreen (NVS) Nuclear Receptor Binding Assay for human Peroxisome Proliferator-activated Receptor gamma (PPARg) (AID 2283370). In outline: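 Fluorescence polarization readout of ligand binding to extracted human PPARg, measured at 2 h. Duplicate single-point screen at 25 uM, then concentration-series retesting; activity defined as signal loss versus DMSO.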
Peroxisome proliferator-activated receptor gamma (Homo sapiens), sequence (P37231 whole entry, looked up): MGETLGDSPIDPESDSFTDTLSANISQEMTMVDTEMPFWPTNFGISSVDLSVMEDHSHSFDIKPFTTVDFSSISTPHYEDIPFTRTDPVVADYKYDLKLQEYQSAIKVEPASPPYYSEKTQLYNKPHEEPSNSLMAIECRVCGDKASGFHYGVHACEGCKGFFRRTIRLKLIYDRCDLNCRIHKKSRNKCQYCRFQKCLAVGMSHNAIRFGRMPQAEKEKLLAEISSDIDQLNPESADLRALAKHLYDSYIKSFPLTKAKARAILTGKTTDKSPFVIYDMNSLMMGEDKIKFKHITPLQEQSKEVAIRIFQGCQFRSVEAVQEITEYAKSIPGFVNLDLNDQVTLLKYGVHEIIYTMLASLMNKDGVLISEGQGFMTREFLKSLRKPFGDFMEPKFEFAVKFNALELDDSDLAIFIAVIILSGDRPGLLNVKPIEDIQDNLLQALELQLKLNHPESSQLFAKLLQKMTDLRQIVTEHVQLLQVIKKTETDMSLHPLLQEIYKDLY

Assay [10] addresses rat Serotonin Transporter (SERT), Slc6a4 (gene 25553) (UniProt P31652). Briefly: NVS_TR_rSERT: NovaScreen (NVS) Transporter Assay for rat Serotonin Transporter (SERT) (AID 2283375). The procedure, abridged:
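Radioligand binding with competitive displacement on rat forebrain membrane preparations, counted by filtration and scintillation after 1 h. Primary single-point duplicates at 25 uM; active chemicals followed up in concentration-response. DMSO served as baseline.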

The structures appear in SMILES notation. Records with an inconclusive call do not appear. Active and inactive are the calls of the source. The calls were made as follows, unless noted: active = hit-call score of the fitted dose curve at least 0.9, where 1 is the maximum; inconclusive = response in the unintended direction; inactive = score below 0.9.

human Dopamine Transporter (DAT), SLC6A3 (gene 6531), sequence (Q01959 whole entry, looked up): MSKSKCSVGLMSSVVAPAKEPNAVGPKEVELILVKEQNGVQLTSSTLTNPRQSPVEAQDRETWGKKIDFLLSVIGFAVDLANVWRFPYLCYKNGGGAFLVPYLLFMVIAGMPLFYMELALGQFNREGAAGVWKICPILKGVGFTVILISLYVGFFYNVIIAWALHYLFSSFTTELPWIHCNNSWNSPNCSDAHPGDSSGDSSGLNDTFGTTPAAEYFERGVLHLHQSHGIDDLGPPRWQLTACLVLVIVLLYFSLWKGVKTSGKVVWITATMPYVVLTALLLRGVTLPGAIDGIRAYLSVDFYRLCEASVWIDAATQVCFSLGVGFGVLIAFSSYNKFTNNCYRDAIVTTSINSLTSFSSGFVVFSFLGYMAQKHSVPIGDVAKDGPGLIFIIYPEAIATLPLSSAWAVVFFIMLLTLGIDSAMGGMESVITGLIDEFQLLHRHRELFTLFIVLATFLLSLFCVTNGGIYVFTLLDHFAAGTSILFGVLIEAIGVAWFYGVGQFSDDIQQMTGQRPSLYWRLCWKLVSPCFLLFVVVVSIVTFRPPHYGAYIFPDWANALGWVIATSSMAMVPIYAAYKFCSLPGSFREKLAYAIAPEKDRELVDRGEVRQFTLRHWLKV
mouse Estrogen Receptor alpha (Era), Esr1 (gene 13982), sequence (P19785 whole entry, looked up): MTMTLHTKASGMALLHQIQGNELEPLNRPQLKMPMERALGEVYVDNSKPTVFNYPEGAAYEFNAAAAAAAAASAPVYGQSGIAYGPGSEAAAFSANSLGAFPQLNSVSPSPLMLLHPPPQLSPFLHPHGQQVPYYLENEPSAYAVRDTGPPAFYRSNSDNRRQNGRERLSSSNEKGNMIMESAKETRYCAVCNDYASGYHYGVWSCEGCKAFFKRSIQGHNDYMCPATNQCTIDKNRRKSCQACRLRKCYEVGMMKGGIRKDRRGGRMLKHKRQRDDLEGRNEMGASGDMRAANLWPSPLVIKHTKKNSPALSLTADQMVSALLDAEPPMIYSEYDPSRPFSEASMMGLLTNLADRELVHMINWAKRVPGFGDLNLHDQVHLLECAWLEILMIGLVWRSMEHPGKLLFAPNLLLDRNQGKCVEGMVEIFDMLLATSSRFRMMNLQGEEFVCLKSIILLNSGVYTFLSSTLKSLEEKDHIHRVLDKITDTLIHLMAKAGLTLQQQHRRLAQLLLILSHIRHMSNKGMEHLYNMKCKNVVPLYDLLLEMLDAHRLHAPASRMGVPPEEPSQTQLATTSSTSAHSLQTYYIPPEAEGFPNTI
rat Serotonin Transporter (SERT), Slc6a4 (gene 25553), sequence (P31652 whole entry, looked up): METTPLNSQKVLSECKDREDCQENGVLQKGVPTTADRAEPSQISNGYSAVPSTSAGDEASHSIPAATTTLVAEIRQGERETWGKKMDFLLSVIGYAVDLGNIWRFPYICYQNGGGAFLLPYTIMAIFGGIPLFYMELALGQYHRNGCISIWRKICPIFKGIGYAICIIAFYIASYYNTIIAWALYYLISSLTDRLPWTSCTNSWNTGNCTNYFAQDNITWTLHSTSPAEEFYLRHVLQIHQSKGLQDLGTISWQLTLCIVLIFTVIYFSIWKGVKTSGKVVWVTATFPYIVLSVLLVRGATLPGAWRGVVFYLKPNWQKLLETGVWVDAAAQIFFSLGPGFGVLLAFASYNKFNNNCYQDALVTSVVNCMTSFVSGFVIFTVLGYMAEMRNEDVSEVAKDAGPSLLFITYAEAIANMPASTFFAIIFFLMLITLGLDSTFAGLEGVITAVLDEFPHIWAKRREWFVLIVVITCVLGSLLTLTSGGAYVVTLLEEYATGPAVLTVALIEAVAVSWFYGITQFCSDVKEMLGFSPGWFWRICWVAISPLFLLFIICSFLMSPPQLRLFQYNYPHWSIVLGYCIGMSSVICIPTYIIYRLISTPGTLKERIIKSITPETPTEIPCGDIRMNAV
Estrogen receptor (Homo sapiens), sequence (P03372 whole entry, looked up): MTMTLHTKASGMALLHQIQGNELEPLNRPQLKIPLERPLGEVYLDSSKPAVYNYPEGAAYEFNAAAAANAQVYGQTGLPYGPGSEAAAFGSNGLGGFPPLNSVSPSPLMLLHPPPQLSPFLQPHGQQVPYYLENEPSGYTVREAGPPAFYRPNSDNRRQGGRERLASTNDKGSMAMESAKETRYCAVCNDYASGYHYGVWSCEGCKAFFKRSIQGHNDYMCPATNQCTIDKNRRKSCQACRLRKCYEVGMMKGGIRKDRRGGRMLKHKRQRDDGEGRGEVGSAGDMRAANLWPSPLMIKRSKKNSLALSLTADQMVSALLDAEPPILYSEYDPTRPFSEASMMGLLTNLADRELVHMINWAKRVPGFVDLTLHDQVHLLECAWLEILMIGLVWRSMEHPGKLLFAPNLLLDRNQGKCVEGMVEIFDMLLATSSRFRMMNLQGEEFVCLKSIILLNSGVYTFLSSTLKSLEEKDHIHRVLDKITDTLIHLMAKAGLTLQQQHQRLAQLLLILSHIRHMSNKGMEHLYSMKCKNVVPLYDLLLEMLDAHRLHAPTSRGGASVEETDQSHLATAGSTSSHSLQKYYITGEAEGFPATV

As for `c1ccc(B(c2ccccc2)c2ccccc2)cc1`, the outcome in assay [1] and in assay [2] was inactive. Also, in [3], the AC50 is 45.8 µM (active).

Regarding `COC(=O)C1CCC(C(=O)OC)CC1` (centres undefined), the compound was classed as inactive in assay [4], in [2] and in assay [3].

`Cc1ccc(S(=O)(=O)NCl)cc1`: the compound was classed as inactive in [4], in assay [2] and in assay [3].

On to `CCCCCCOC(=O)c1ccccc1O`, for which the result in [4], in assay [2] and in assay [3] was inactive.

Regarding `CCCCCCC(C)OC(=O)CCCCC(=O)OC(C)CCCCCC` (centres undefined), the outcome in [5], in [4], in [2] and in [3] was inactive.

As to `C1COCCN1`, the result in [4], in assay [2] and in assay [3] was inactive.

For the compound `CC(C)OC(=O)c1ccccc1C(=O)OC(C)C`, the outcome in assay [2] and in [3] was inactive.

Turning to `OC[C@@H](O)[C@@H](O)[C@H](O)[C@@H](O)CO`, the call in assay [2] was inactive.

Turning to `CCN(CC)c1ccc2c(C)cc(=O)oc2c1`, the half-maximal activity concentration (AC50) was 13.6 µM (active) in [6], 20.2 µM (active) in [7] and 25 µM (active) in [8].

For the compound `CCCCOc1ccc(N)cc1`, in [4], the AC50 is 25.2 µM (active). Moreover, the call in [2] and in [3] was inactive.

For the compound `CC/C=C\CCOC(C)=O`, the call in assay [4], in assay [2] and in [3] was inactive.

In the case of `Oc1ccc(Nc2ccccc2)cc1`, the AC50 in assay [6] was 12.1 µM (active); in assay [7], 6.97 µM (active); in [8], 11.9 µM (active). Also, the result in assay [1] was inactive.

In the case of `CCN(Cc1cccc(S(=O)(=O)O)c1)c1ccc(C(=C2C=CC(=[N+](CC)Cc3cccc(S(=O)(=O)O)c3)C=C2)c2ccc(O)cc2S(=O)(=O)[O-])cc1`, the AC50 in [9] is 8.78 µM (active). For the same compound, the outcome in [4], in [2] and in assay [3] was inactive.

`CNC(=S)NC`: the compound was called inactive in assay [5], in [2] and in assay [3].

Regarding `C#C[C@]1(O)CC[C@H]2[C@@H]3CCc4cc(OC)ccc4[C@H]3CC[C@@]21C`, the AC50 in assay [10] was 19 µM (active); in assay [8], 3.99 µM (active); in assay [2], 0.0277 µM (active); in assay [3], 0.0294 µM (active). The outcome in assay [1] was inactive.

Regarding `CCCCCCCCCCCCCCCC[N+](C)(C)Cc1ccccc1`, the AC50 is 17.3 µM (active) in assay [6], 1.89 µM (active) in assay [7] and 2.45 µM (active) in assay [8]. The outcome in assay [10] was inactive.

In the case of `CCCCC(CC)COP(=O)(O)OCC(CC)CCCC` (centres undefined), the compound was classed as inactive in assay [9], in assay [1], in assay [2] and in [3].

As to `CN(C)Cc1ccccc1O`, the compound was classed as inactive in [4], in [2] and in assay [3].

For the compound `C(=C(c1ccccc1)c1ccccc1)c1ccccc1`, the AC50 was 8.44 µM (active) in assay [1], 1.59 µM (active) in [4], 1.61 µM (active) in assay [2] and 1.52 µM (active) in [3].

`CC(Cc1ccc(O)c(O)c1)C(C)Cc1ccc(O)c(O)c1` (centres undefined): the concentration at half-maximal activity (AC50) in assay [9] was 4.91 µM (active); in assay [1] it was 1.82 µM (active); in assay [4], 11.9 µM (active); in assay [2], 11.9 µM (active); in assay [3] it was 1.47 µM (active).

On to `CC(C)c1ccccc1N`, for which, in [8], the compound was classed as inactive.

On to `Cc1cccc(N(C)C)c1`, for which the call in assay [10] was inactive.

In the case of `[Co]`, the outcome in assay [5], in assay [4], in assay [2] and in assay [3] was inactive.

Regarding `Cc1cc(C)cc(O)c1`, the outcome in [4], in assay [2] and in assay [3] was inactive.

With `CCCCCCOC(=O)c1ccccc1`, the result in assay [4], in assay [2] and in assay [3] was inactive.

With `O=C(OCCOCCOCCOC(=O)c1ccccc1)c1ccccc1`, the outcome in assay [4], in [2] and in assay [3] was inactive.

Take `CC(CCl)OP(=O)(OC(C)CCl)OC(C)CCl` (centres undefined): the call in [9], in assay [4], in assay [2] and in assay [3] was inactive.

`O=S(=O)(O)c1ccc2ccccc2c1`: the compound was called inactive in assay [2] and in assay [3].

On to `CCCCNc1ccccc1`, for which the outcome in [7] was inactive.

For the compound `Nc1ccc(Oc2cccc(Oc3ccc(N)cc3)c2)cc1`, the AC50 in assay [6] was 3.46 µM (active); in [7], 1.02 µM (active). In assay [8], the call was inactive.

Regarding `CO[Si](OC)(c1ccccc1)c1ccccc1`, the result in [8] was inactive.

Regarding `O[Si](c1ccccc1)(c1ccccc1)c1ccccc1`, the AC50 in assay [8] is 25 µM (active).
